# Laboratory results reported in PubChem BioAssay (Tox21).
# Results filed as inconclusive are left out. Values without a mark were called inactive. The call rests on the fitted dose curve; in most records, active means well fitted cell-killing curve with a large enough effect in the repeat runs; inconclusive means weak or mixed curves, or effect the other way; inactive means flat fitted curve, though single readings scatter. Where a SMILES comes first, the peptide text is derived from it. [ ]: non-standard residue; d: D form. pGlu = O=C1CC[C@@H](C(=O)O)N1
# Assay: qHTS assay to identify small molecule antagonists of the constitutive androstane receptor (CAR) signaling pathway - cell viability counter screen (AID 1224837); further: nearly all actives have a fitted effect of over 45% in size
# Details: HepG2-CYP2B6-hCAR viability, CellTiter-Fluor, 23 h, co-treated with 50 nM CITCO; series mostly up to 92.4 µM; activity change, negative = cytotoxicity: at the top concentration
# Excerpt: National Center for Advancing Translational Sciences [NCATS]
# NIH Chemical Genomics Center [NCGC]
# U.S. Environmental Protection Agency [EPA]
# National Institutes of Environmental Health Sciences [NIEHS]
# National Toxicology Program [NTP]
# U.S. Food and Drug Administration [FDA]
# The constitutive androstane receptor (CAR) is a nuclear receptor which regulates multiple drug metabolizing enzymes (DMEs) and transporters. Activating CAR will generally increase the transcription and subsequent translation of CYP2B6 and CYP3A4. These two DMEs represent about 50% of the drug metabolizing potential in the body. When CAR is deactivated, the metabolizing potential in the body will decrease, subsequently increasing the toxicity in the body or lowering the therapeutic potential of a pro-drug. Recently, there have also been studies performed indicating CARs role in energy metabolism and cancer therapy. Therefore, inhibiting CARs activity could have a potential effect on diabetes and cancer. Identifying environmental toxins and compounds which modulate CAR, through the use of the Tox21 10K compound collection, will be an important step in determining the toxicity and potential therapeutic effects these factors will have on the human body. To differentiate true CAR antagonists from cytotoxic substances, the assay is multiplexed with a cell viability assay.
# Tox21 Assay Protocol Summary:
# A double-stable (hCAR and CYP2B6-2.2kb) transfected cell line, derived from human hepatoma (HepG2) cells, was utilized for the duration of the quantitative high-throughput screens. The HepG2-CYP2B6-hCAR cells were dispensed at 2500 cells/4 uL/well in 1536-well white solid bottom plates using a Multidrop Combi. After the assay plates were incubated at 37 C/5% CO2 for 4 hrs, 23 nL of compounds at 15 concentrations (from 5-48 columns) or positive control (from 1 to 4 columns) were transferred to the assay plates using a Pintool station. One uL of CITCO (final concentration = 50 nM) was added, using a Flying Reagent Dispenser, inside each well. After a 23 hr incubation period at 37 C/5% CO2, 1 uL of CellTiter-Fluor reagent was added into each well of the assay plates using a Flying Reagent Dispenser. The fluorescence intensity in the plates was then measured using a ViewLux plate reader.
# On the % scale 0 is the no-effect control and ±100 the full control effect.
row,SMILES,"activity change, negative = cytotoxicity"
1,CC(=O)N1C[C@H](O)C[C@H]1C(=O)O,-4.21% [at 42.5 µM]
2,CCN[C@@H]1C[C@H](N)[C@@H](OC2OC(CN)=CCC2N)[C@H](O)[C@H]1O[C@H]1OC[C@](C)(O)[C@H](NC)[C@H]1O (stereo not given in full),0.22% [at 0.349 µM]
3,O=S(=O)(O)c1cccc(S(=O)(=O)O)c1,3.97%
4,COc1cc2c(cc1OC)-c1cc3ccc(OC)c(OC)c3c[n+]1CC2,-19.1%
5,CC(C)(C#N)Nc1nc(Cl)nc(NC2CC2)n1,-9.22%
6,CCOc1c(N2CCOCC2)cnn(C)c1=O,1.26% [at 42.5 µM]
7,C=COC(=O)C(C)(CC)CCC(C)C (stereo not given),8.89%
8,Nc1ccn([C@@H]2O[C@H](CO)[C@@H](O)[C@@H]2O)c(=O)n1,-0.189%
9,Cc1ccc(C(=O)c2ccccc2)cc1,0.445%
10,CCCCCCC1CCC(=O)O1 (stereo not given),4.87%
11,CCC1C(=O)OCC1Cc1cncn1C (stereo not given),0.105% [at 42.5 µM]
12,CCOC(=O)c1ccccc1,2.1%
13,CC(N)C12CC3CC(CC(C3)C1)C2 (stereo not given),-1.05% [at 42.5 µM]
14,C[N+]12CCC(CC1)C(OC(=O)C(O)(c1ccccc1)c1ccccc1)C2 (stereo not given),2.02% [at 42.5 µM]
15,O=C(O)c1cc(C(=O)O)cc(C(=O)O)c1,-2.43%
16,CN1C(C)(C)CC(O)CC1(C)C,3.12%
17,C[C@H]1[C@H](NC(=O)/C(=N/OC(C)(C)C(=O)O)c2csc(N)n2)C(=O)N1S(=O)(=O)O (stereo in doubt),11.1% [at 42.5 µM]
18,CC(C)C(=O)OC(=O)C(C)C,-1.57%
19,CCNS(=O)(=O)c1ccc(C)cc1,2.62%
20,CCCC(C)C(=O)OCC (stereo not given),0.995%

row,SMILES,"activity change, negative = cytotoxicity"
1,C=CCCCCCCCCC(=O)OCC,0.611%
2,CCNC(=O)[C@@H]1CCCN1C(=O)[C@H](CCCN=C(N)N)NC(=O)[C@H](CC(C)C)NC(=O)CNC(=O)[C@H](Cc1ccc(O)cc1)NC(=O)[C@H](CO)NC(=O)[C@H](Cc1c[nH]c2ccccc12)NC(=O)[C@H](Cc1cnc[nH]1)NC(=O)[C@@H]1CCC(=O)N1 ([pGlu]HWSYGLRP-NHEt),3.99% [at 42.5 µM]
3,CC1=CC(=O)[C@H]2C[C@@H]1C2(C)C,-5.9%
4,CC(C)C1CCC(O)CC1 (stereo not given),1.8%
5,NC(CCC(=O)O)C(=O)O (stereo not given),-0.191%
6,COc1c(N2CCNC(C)C2)c(F)cc2c(=O)c(C(=O)O)cn(C3CC3)c12 (stereo not given),2.65% [at 42.5 µM]
7,CCOC(=O)COC(=O)c1ccccc1C(=O)OCC,7.02%
8,Cc1cccc(C)c1NC(=O)CC12CCCN1CCC2,4.76% [at 42.5 µM]
9,[Ca+2],1.1%
10,NCCCC(N)(C(=O)O)C(F)F (stereo not given),10.2% [at 42.5 µM]
11,CC(=O)c1ccc2ccccc2c1,0.965%
12,O=S(=O)(O)c1cccc2c(S(=O)(=O)O)cccc12,0.223%
13,Cc1coc2ccccc2c1=O,10.7% [at 42.5 µM]
14,O=C1NC(=O)C2CC=CCC12 (stereo not given),0.232%
15,Cc1c(N)c(=O)n(-c2ccccc2)n1C,0.0478% [at 42.5 µM]
16,O=[N+]([O-])c1ccc(/C=N\O)o1,-10.5% [at 42.5 µM]
17,NC(=O)N1c2ccccc2CC(=O)c2ccccc21,5.71% [at 42.5 µM]
18,C[C@H]1C[C@H]2[C@@H]3CCC4=CC(=O)C=C[C@]4(C)[C@H]3C(=O)C[C@]2(C)[C@@]1(O)C(=O)CO,-5.74% [at 42.5 µM]
19,CC(C)NNC(=O)c1ccncc1,5.05% [at 42.5 µM]
20,CC(=O)OCC(=O)[C@@]1(O)[C@H](C)C[C@H]2[C@@H]3CCC4=CC(=O)C=C[C@]4(C)[C@@]3(F)[C@@H](O)C[C@@]21C,2.52% [at 42.5 µM]
